Source: PubChem BioAssay (NCI)
This is part of a sample that, as a whole, favours compounds with a hit. Of some 83,000 tested, about 20% had one in any assay.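 Step 1: grow cells in 96-well plates. Step 2: add test compound at a single concentration. Step 3: incubate 48 h. Step 4: record percent growth.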 A number with no mark means an inactive call. Activity calls are given as the source filed them. Rule for the calls: active = growth percent below 10; inactive = the rest.

Legend:
Test in all cases: NCI-60 one-dose screen, 48 h (100 = growth as untreated, 0 = no growth, -100 = all killed)
Settings in all cases: 10 µM unless noted
NCI-H23 lung = test system: NCI-H23 lung
NCI-H226 lung = test system: NCI-H226 lung
NCI-H322M lung = test system: NCI-H322M lung
HOP-62 NSCLC = test system: HOP-62 NSCLC
NCI-H460 lung = test system: NCI-H460 lung
HOP-92 NSCLC = test system: HOP-92 NSCLC
NCI-H522 lung = test system: NCI-H522 lung
A549/ATCC NSCLC = test system: A549/ATCC NSCLC
786-0 renal = test system: 786-0 renal
COLO 205 colon = test system: COLO 205 colon
DU-145 prostate = test system: DU-145 prostate
K-562 leukemia = test system: K-562 leukemia
MALME-3M melanoma = test system: MALME-3M melanoma
MDA-MB-231 breast = test system: MDA-MB-231 breast
SF-268 CNS = test system: SF-268 CNS
SF-295 CNS = test system: SF-295 CNS
SF-539 CNS = test system: SF-539 CNS
UACC-257 melanoma = test system: UACC-257 melanoma
RXF 393 renal = test system: RXF 393 renal
M14 melanoma = test system: M14 melanoma

Row | Structure (SMILES) | growth (NCI-H23 lung) | growth (NCI-H226 lung) | growth (NCI-H322M lung) | growth (HOP-62 NSCLC) | growth (NCI-H460 lung) | growth (HOP-92 NSCLC) | growth (NCI-H522 lung) | growth (A549/ATCC NSCLC) | growth (786-0 renal) | growth (COLO 205 colon) | growth (DU-145 prostate) | growth (K-562 leukemia) | growth (MALME-3M melanoma) | growth (MDA-MB-231 breast) | growth (SF-268 CNS) | growth (SF-295 CNS) | growth (SF-539 CNS) | growth (UACC-257 melanoma) | growth (RXF 393 renal) [%] | growth (M14 melanoma) [%]
1 | COc1ccccc1/C=C1\Oc2cc(OCCCN3CCCC3)ccc2C1=O | 83% | 98.7% | 96.5% | 88.5% | 95.9% | 63.1% | 104% | 99.9% | 94% | 96.4% | 98% | 4.95% (active) | 96.5% | 86.5% | 90.3% | 99.2% | 76.4% | 109% |  | 
2 | CCCNC(=O)Oc1ccc(/C(=C(\C)c2ccccc2)c2ccc(OCCN3CCCCC3)cc2)cc1 | 79.4% | 89.5% | 83.3% | 81.9% | 66.7% | 80.7% | 103% | 62.2% | 35.8% | 38% | 87.9% | 10.2% | 61.3% | 81.9% | 72.6% | 55% | 37.5% | -14.1% (active) | 64.4 | 14.1
3 | CC1=NNC(=O)C1CCC(=O)N/N=C(\C)c1ccc2ccccc2c1 (stereo not drawn) | 104% | 99.6% | 122% | 115% | 108% | 94.4% | 96.1% | 95.3% | 103% | 167% | 102% | 97.6% | 120% | 111% | 98.9% | 323% | 94.8% | 99.9% |  | 
4 | Cc1c2c(cc[n+]1Cc1ccc(F)cc1)c1ccc(OCc3cccc(F)c3)cc1n2Cc1cccc(F)c1 | -58.1% (active) | -66.9% (active) | -72.1% (active) | -91.2% (active) | -78% (active) | -73.9% (active) | -80.1% (active) | 25.1% | -85.8% (active) | -91.1% (active) | -90.8% (active) | -15.8% (active) | -79.6% (active) | -87.7% (active) | -94.2% (active) | -68.5% (active) | -65.4% (active) | -86% (active) |  | 
5 | CCOC(=O)c1c(C)nc2c(c1N)C(=O)C(=O)N2Cc1ccc(C(F)(F)F)cc1 | 69.8% | 73.2% | 97.3% | 60.5% | 93.7% | 50.3% | 31% | 84.3% | 33.9% | 101% | 84.5% | 36.2% | 59.3% | 75.6% | 59.7% | 81% | 52.6% | 74.2% | 58.7 | 53
6 | COc1cc(C2CC(c3cccc(Nc4ccncc4)c3)=NN2C(C)=O)cc(OC)c1OC (stereo not drawn) | 104% | 96.8% | 102% | 91.1% | 103% | 70.1% | 77.9% | 98.5% | 88% | 95% | 107% | 34.7% | 80% | 92.8% | 94.4% | 94.9% | 89.1% | 91.5% |  | 
7 | C#Cc1cccc(NC(=O)Nc2ccc(NC(=O)CCl)cc2)c1 | -66.6% [8.25 µM] (active) | -27.4% [8.25 µM] (active) | 86.8% [8.25 µM] | -6.94% [8.25 µM] (active) | -23.9% [8.25 µM] (active) | -66.5% [8.25 µM] (active) | -70.8% [8.25 µM] (active) | 45.3% [8.25 µM] | -71.5% [8.25 µM] (active) | -58.2% [8.25 µM] (active) | 22.3% [8.25 µM] | 3.37% [8.25 µM] (active) | -80.5% [8.25 µM] (active) | -72.6% [8.25 µM] (active) | -82.9% [8.25 µM] (active) | 79.5% [8.25 µM] | -99.6% [8.25 µM] (active) | 35.1% [8.25 µM] |  | 
8 | Cc1ccc2nc3c(cc2c1)CSc1nnc(-c2ccc[nH]c2=S)n1N3 | 98.6% | 91.5% | 99.9% | 95.8% | 99.2% | 102% | 83.7% | 99.7% | 98.7% | 110% | 113% | 93% | 97.7% | 93.4% | 89.5% | 108% | 97.3% | 103% |  | 
